Hits are enriched below; roughly 1.8% of the tested compounds scored in any of these assays.
PME-1 primary: blocks human protein phosphatase methylesterase 1 | 320,000 tested, 0.53% active | inhibition, % at 5.9 µM | AID 2130 | recombinant PME-1, FP-Rh probe fluorescence polarization | Q9Y570;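 active = inhibition above the campaign mean of all compounds plus 3 SD, cut at about 26% in these data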;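 note: competitive labeling of PME-1 active site by serine hydrolase directed probe; 0% = PME-1 with DMSO and 100% = wells lacking PME-1 enzyme; inhibitors block probe labeling so polarization falls and inhibition rises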
LYPLA1 inh: counter-screen for PME1 inhibitors: inhibitors of human LYPLA1 | recombinant LYPLA1, FP-Rh probe fluorescence polarization | inhibition, % at 5.9 µM | 320,000 tested, 0.16% active | AID 2174;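 active = inhibition above the mean of all tested compounds plus 3 SD, set per campaign, cut at about 14% in these data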;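 note: inhibitors block serine hydrolase probe labeling of LYPLA1 so polarization falls; 0% = enzyme with DMSO and 100% = wells lacking LYPLA1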
Target sequence (O75608 whole entry, looked up): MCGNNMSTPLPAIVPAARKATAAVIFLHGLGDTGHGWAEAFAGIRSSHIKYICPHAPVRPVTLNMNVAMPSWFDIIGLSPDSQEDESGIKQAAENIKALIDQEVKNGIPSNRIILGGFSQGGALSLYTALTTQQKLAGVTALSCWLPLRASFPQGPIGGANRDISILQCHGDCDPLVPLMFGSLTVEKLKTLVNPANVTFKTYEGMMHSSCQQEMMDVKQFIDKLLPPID
GSTO1 counter: counter-screen for RBBP9 inhibitors: inhibitors of human GSTO1 | P78417 | recombinant GSTO1, activity-based probe fluorescence polarization | 300,000 tested, 1.1% active | inhibition, % at 5.96 µM;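 active = inhibition above the campaign mean inhibition plus 3 SD, cut at about 35% in these data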;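 note: 0% = GSTO1-1 with DMSO and 100% = wells lacking GSTO1-1 enzyme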
Fam108B counter: blocks mouse Fam108B hydrolase in RBBP9 counter-screen | recombinant Fam108B, FP-Rh probe fluorescence polarization | inhibition, % at 9.51 µM | 300,000 tested, 0.33% active;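 active = inhibition above the screen mean inhibition plus 3 SD, computed separately per campaign, cut at about 18% in these data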;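 note: inhibitors lower polarization as less probe binds the enzyme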
LYPLA2 counter: counter-screen for PME1 inhibitors: inhibitors of human LYPLA2; recombinant LYPLA2, FP-Rh probe fluorescence polarization; inhibition, % at 5.9 µM; 320,000 tested, 0.38% active; AID 2177;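 active = inhibition above the screen-wide mean plus 3 SD, limit set per campaign, cut at about 26% in these data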;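 note: 0% = LYPLA2 with DMSO and 100% = wells lacking LYPLA2 enzyme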
Target sequence (O95372 whole entry, looked up): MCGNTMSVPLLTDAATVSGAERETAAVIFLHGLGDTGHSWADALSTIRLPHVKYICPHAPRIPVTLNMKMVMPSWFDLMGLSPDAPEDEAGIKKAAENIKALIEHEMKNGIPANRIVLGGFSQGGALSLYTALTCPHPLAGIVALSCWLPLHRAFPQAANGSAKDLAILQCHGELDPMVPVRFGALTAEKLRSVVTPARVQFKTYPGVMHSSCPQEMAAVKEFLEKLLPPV
PAD4 FP inh: PAD4 (human) enzyme inhibition. inhibition, % at 6.36 µM. Q9UM07. recombinant PAD4, RCA probe fluorescence polarization. 330,000 tested, 0.41% active;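 active = percent inhibition above a cutoff equal to the mean of all tested compounds plus 3 SD, cut at about 15% in these data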;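 note: 0% = PAD4 with RCA probe and DMSO and 100% = probe without PAD4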
LYPLA2 confirm: LYPLA2 (human) inhibition, confirmation counter-screen. recombinant LYPLA2, FP-Rh probe fluorescence polarization. shares compounds with LYPLA2 counter. 1,100 tested, 72% active. inhibition, % at 5.9 µM;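 active = mean inhibition across replicates above the hit cutoff set in the primary screen, cut at about 26% in these data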;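 note: blocked labeling of the enzyme by serine hydrolase FP-Rh probe lowers polarization; 0% = enzyme with DMSO and 100% = wells lacking LYPLA2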
LYPLA2 gel ABPP: inhibitors of human LYPLA2; shares compounds with LYPLA2 counter; rhLYPLA2 in mouse brain proteome, gel ABPP FP-Rh; 150 tested, 30% active; AID 652029; inhibition, % at 20 µM;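 active = inhibition of LYPLA2 enzyme probe labeling above about 50%, limit read from the data; inactive = inhibition below that limit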;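 note: loss of FP-Rh probe labeling of the LYPLA2 gel band measured as band density; 0% = DMSO only control band and 100% = blank gel background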
Numbers without * were called inactive; / = not tested or not shown.

SMILES	PME-1 primary	LYPLA1 inh	GSTO1 counter	Fam108B counter	LYPLA2 counter	PAD4 FP inh	LYPLA2 confirm	others
CCOC(=O)Cc1csc(NC(=O)C(NC(=O)C2CCC(C)CC2)C(C)C)n1 (configuration not stated)	-2	0	1	3	-5	-1	/
CCOC(=O)C1CCN(C(=O)CNC(=O)Cn2c(C)cc3ccccc3c2=O)CC1	2	2	-3	2	29*	-2	19
Fc1ccccc1COc1ccc(/C=N/n2cnnc2)cc1	8	4	-2	3	26*	-5	12
O=C(C1CCN(c2nnc(-n3cccc3)s2)CC1)N1CCN(Cc2ccc3c(c2)OCO3)CC1	-2	4	3	1	34*	-4	46*
CC(=O)NC1=C(NC2CCS(=O)(=O)C2)C(=O)c2ccccc2C1=O (configuration not stated)	-1	-1	31	-3	2	-13	/
Cc1cc(/C=C2\SC(=Nc3ccccc3)NC2=O)c(C)n1-c1ccc(S(N)(=O)=O)cc1	-32	-19	-43	-29	-40	-13	/
CC(C)N(CC(N)=O)c1ccc(S(=O)(=O)N2CCCC2)cn1	-9	-1	/	/	-2	1	/
COC(=O)c1cc(NC(=O)c2ccccc2)c(=O)oc1C	2	-1	1	-4	27*	1	2
CCOc1ccc(OCc2ccc(C(=O)Nc3ccc(Cl)cn3)o2)cc1	-14	-5	0	-7	-1	3	/
O=C1c2cccc3cccc(c23)C(=O)N1CCN1CCN(CC(O)COc2ccc3ccccc3c2)CC1 (configuration not stated)	-5	-4	-7	-8	19	1	/
CC(C)CC(NC(=O)/C(=C/c1ccco1)NC(=O)c1ccc(Br)o1)C(=O)O (configuration not stated)	1	0	-3	9	1	-3	/
CCc1nnc(NS(=O)(=O)c2ccc(NC(=S)NC(=O)/C=C/c3ccc([N+](=O)[O-])cc3)cc2)s1	-4	1	-15	-2	67*	-2	77*	LYPLA2 gel ABPP=37
Cc1ccc(/C=C/C(=O)N2CCN(c3cccc(C(F)(F)F)c3)CC2)cc1	-2	13	-2	-2	47*	-4	35*
Cc1cc(C(=O)COc2cccnc2[N+](=O)[O-])c(C)n1-c1ccccc1F	3	2	30	0	28*	-11	25
CC(=O)NS(=O)(=O)c1ccc(NC(=O)c2cccc3ccccc23)cc1	5	2	6	0	-2	-1	/
COc1ccc(NC(=O)CN2CCN(c3nc(-c4cccc(OC)c4)cs3)CC2)cc1	4	1	3	3	33*	3	19
CN(C)C=Nc1ccc2nc3c(cc2c1)[nH]c1ccccc13	9	-1	25	11	8	-9	/
O=C(CCCN1CCC(O)(c2cccc(C(F)(F)F)c2)CC1)c1ccc(F)cc1	1	0	4	-3	72*	-2	68*
Cc1cc2cc(CNC(=O)c3ccc(S(=O)(=O)N4CCCC4)cc3)ccc2n1C	1	0	5	-1	-1	15	/
CCc1ccc(C(=O)COC(=O)c2cc([N+](=O)[O-])ccc2NCCO)cc1	7	-3	12	-1	27*	-1	20
O=C1[C@@H]2Cc3c([nH]c4ccccc34)CN2C(=O)CN1CCCO	0	-15	2	1	1	-2	/
COc1cccc(/C=N/NC(=O)c2ccc(-c3ccccc3)cc2)c1O	-7	-4	5	6	-3	-5	/
COc1cc(/C=N/NC(=O)Cc2ccccc2)ccc1Oc1ccc([N+](=O)[O-])cc1[N+](=O)[O-]	6	-4	-3	-10	40*	0	31*
CNC(=S)SCCOc1ccccc1C	3	-1	1	2	3	-1	/
C(=N\C(/N=C/c1ccco1)c1ccco1)/c1ccco1	5	-2	19	4	-6	-1	/

High-throughput results from PubChem.
